Here are results for 21 compounds from PubChem BioAssay (NCI).

The nature of assay [1]: NCI Yeast Anticancer Drug Screen. Data for the rad50 strain (AID 155).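 Also: 0% = growth of vehicle-only cultures of the same strain.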 The following applies: S. cerevisiae rad50 strain growth inhibition; at 50.0 µM; stronger effect = higher value. The gist of the method: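 DNA repair mutant yeast, compound exposure, growth read-out; inhibition is taken relative to vehicle.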
A short description of assay [2]: NCI Yeast Anticancer Drug Screen. Data for the mec2-1 strain (AID 157). Particulars: S. cerevisiae mec2-1 strain, at 50.0 µM, stronger effect = higher value. The gist of the method: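 Vehicle-treated cultures served as reference for growth inhibition of compound-exposed mec2-1 yeast.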
Assay [3] is described as follows: NCI Yeast Anticancer Drug Screen. Data for the sgs1 mgt1 strain (AID 161).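 Also: 0% = growth of cultures given vehicle only.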 Particulars: S. cerevisiae sgs1 mgt1 strain, at 50.0 µM, stronger effect = higher value. In short, it runs like this: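 Genetically altered yeast, compound exposure, growth inhibition relative to vehicle.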
A short description of assay [4]: NCI Yeast Anticancer Drug Screen. Data for the cln2 rad14 strain (AID 165).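 Also: 0% = growth equal to vehicle treated cultures.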 Particulars: S. cerevisiae cln2 rad14 strain, at 50.0 µM, stronger effect = higher value. In short, it runs like this:
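Each compound was tested on cln2 rad14 yeast. Inhibition of growth was calculated against vehicle-exposed controls.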

Assay [5] can be described thus: NCI Yeast Anticancer Drug Screen. Data for the bub3 strain (AID 167). The following applies: S. cerevisiae bub3 mutant strain, at 50.0 µM, stronger effect = higher value. The gist of the method:
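In this screen, a yeast mutant lacking normal mitotic checkpoint function is challenged with compound. Relative growth versus vehicle gives the inhibition value.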

Assay [6] in a line: NCI Yeast Anticancer Drug Screen. Data for the mlh1 rad18 strain (AID 175). Particulars: S. cerevisiae mlh1 rad18 strain growth inhibition; at 50.0 µM; stronger effect = higher value. The gist of the method: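 Vehicle-treated cultures served as the reference for growth inhibition in a yeast strain carrying DNA damage repair alterations exposed to each compound.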

This is part of a sample that, as a whole, favours compounds with a hit. Of some 79,000 tested, about 15% had one in any assay. Unmarked numbers belong to inactive results. The source made the active and inactive calls. Rule as the data show it: active = growth inhibition above about 70%; inactive = the rest.

Turning to `CN(C)NC(=O)/C=C\C(=O)O`, the growth inhibition in assay [1] was -12.6%; in assay [2], -17.4%; in assay [3], -9.8%; in assay [4] it was -6.9%; in assay [5], -7.45%; in assay [6] it was -3.2%.

Consider `O=C(O)COc1cc(-c2ccccc2)nc2ccc(F)cc12`, for which the growth inhibition is -3% in assay [1]; 16.6% in assay [2]; 31.5% in assay [3]; 7.25% in assay [4]; 3.1% in assay [5]; 10.2% in assay [6].

Consider `CSc1nnc(CCC(=O)Nc2ccc(Cl)cc2Cl)o1`, for which the growth inhibition in assay [1] was 0.75%; in assay [2], 12.5%; in assay [3], 10.9%; in assay [4], 10.3%; in assay [5], 14.4%; in assay [6], -10.2%.

With `CC12CCC(c3cn[nH]c31)C2(C)C` (stereo unspecified), the growth inhibition in assay [1] is 16.1%; in assay [2], 20.8%; in assay [3] it was 19.9%; in assay [4], -6.6%; in assay [5] it was -0.35%; in assay [6] it was 0.7%.

For the compound `Cc1cccc(-n2c(N)cc(=O)[nH]c2=S)n1`, the growth inhibition in assay [1] is -11.5%; in assay [2], -2.2%; in assay [3], -7.8%; in assay [4] it was -38.4%; in assay [5] it was -10.1%; in assay [6] it was -4.15%.

With `NC(=O)NC(=S)NC(=O)c1ccccc1`, the growth inhibition in assay [1] is -2.95%; in assay [2] it was 0.95%; in assay [3], -2.95%; in assay [4] it was -33.5%; in assay [5] it was -28.8%; in assay [6] it was -7%.

With `NC(CCC(=O)O)C(=O)NC(Cc1c[nH]c2ccccc12)C(=O)O` (stereo unspecified), the growth inhibition is -12.7% in assay [1]; 12.3% in assay [2]; -5.05% in assay [3]; -23.1% in assay [4]; -22.4% in assay [5]; -24.6% in assay [6].

`O=C1NC(=S)S/C1=C/C=C/c1ccccc1[N+](=O)[O-]`: the growth inhibition in assay [1] is 2.95%; in assay [2] it was 0.85%; in assay [3] it was -3.9%; in assay [4], -16.6%; in assay [5], 42.5%; in assay [6], -16.6%.

For `CCC(N)CS(=O)(=O)O` (stereo unspecified), the growth inhibition in assay [1] was -33.7%; in assay [2], -19.6%; in assay [3], -9.9%; in assay [4], -61%; in assay [5], -26.8%; in assay [6], -45.1%.

`CCOC(=O)/C=C1\NCCc2ccccc21`: the growth inhibition in assay [1] was -6.85%; in assay [2] it was 1.45%; in assay [3], 8.5%; in assay [4], 24%; in assay [5], 4.8%; in assay [6] it was 4.55%.

As for `CC(=O)N[C@@H]1CCC[C@H](NC(C)=O)C1`, the growth inhibition is -9.75% in assay [1]; -44.4% in assay [2]; -12.7% in assay [3]; -17.1% in assay [4]; 12.7% in assay [5]; -23.9% in assay [6].

Turning to `CCOC(=O)c1c[nH]n(Cc2ccccc2)c1=O`, the growth inhibition in assay [1] was 12%; in assay [2] it was 13.4%; in assay [3] it was 2.95%; in assay [4], -23.2%; in assay [5] it was 13.6%; in assay [6], -1.2%.

Regarding `N#C/C(=C/NC(=S)Nc1ccc(S(N)(=O)=O)cc1)C(N)=O`, the growth inhibition was -44.8% in assay [1]; -89% in assay [2]; -26.4% in assay [3]; -10.8% in assay [4]; -20.4% in assay [5]; -24.1% in assay [6].

Consider `O=C(Nc1ccccc1)C1C2C=CC(CC2)C1C(=O)Nc1ccccc1` (stereo unspecified), for which the growth inhibition in assay [1] was -0.25%; in assay [2], 4.95%; in assay [3] it was 7.7%; in assay [4] it was -10.2%; in assay [5], -11.5%; in assay [6], -13.6%.

Regarding `CN(NC(=O)CCCl)C1=NCCN1`, the growth inhibition was 5.15% in assay [1]; -4.6% in assay [2]; -3.95% in assay [3]; -11% in assay [4]; 8.1% in assay [5]; 16.7% in assay [6].

On to `CC(O)C(F)(F)F` (stereo unspecified), for which the growth inhibition in assay [1] was 18.2%; in assay [2], -8.8%; in assay [3] it was 7.65%; in assay [4], 15.9%; in assay [5], -3.75%; in assay [6], 21.8%.

Consider `Oc1ccccc1-c1cc(-c2ccccc2)nc(NCCCCCCNc2nc(-c3ccccc3)cc(-c3ccccc3O)n2)n1`, for which the growth inhibition was 9.85% in assay [1]; 3.9% in assay [2]; -12.1% in assay [3]; -24.2% in assay [4]; -6.4% in assay [5]; 11.2% in assay [6].

Turning to `c1ccc(CCc2cccnc2)nc1`, the growth inhibition in assay [1] is 26%; in assay [2], -4.5%; in assay [3], -21.6%; in assay [4], 50%; in assay [5] it was -6.1%; in assay [6] it was -1.7%.

On to `CCCCC/C=C1\CCC(CN2CCOCC2)C1=O` (stereo unspecified), for which the growth inhibition in assay [1] is 89.5% (active); in assay [2], 90.7% (active); in assay [3], 91.9% (active); in assay [4], 90.1% (active); in assay [5], 90.3% (active); in assay [6] it was 89% (active).

`CCCCOC(=O)c1cccc(C(=O)OCCCC)n1`: the growth inhibition in assay [1] was -20.9%; in assay [2], -18.9%; in assay [3] it was -14.1%; in assay [4], -5.6%; in assay [5], -11.5%; in assay [6] it was -22.8%.

With `CN1Cc2ccccc2[C@H]2C(c3ccccc3)=NN(c3ccccc3)[C@H]21`, the growth inhibition is 39.6% in assay [1]; 26.9% in assay [2]; 59.2% in assay [3]; 9.6% in assay [4]; 41.2% in assay [5]; 37.2% in assay [6].
